From PubChem
This is one part of a sample in which hits are shown more often than they occur.
RBX1-CUL1 inh: inhibitors of human ROC1-CUL1 ubiquitin ligase activity; E3 ubiquitin-protein ligase RBX1 (Homo sapiens) + Cullin-1 (Homo sapiens), P62877+Q13616; in vitro K48 di-Ub FRET, acceptor:donor ratio, 45 min; inhibition, % at 10 µM; 0.6% of 140,000 active; in the data active = inhibition above about 25%
Target sequence (P62877 whole entry, looked up): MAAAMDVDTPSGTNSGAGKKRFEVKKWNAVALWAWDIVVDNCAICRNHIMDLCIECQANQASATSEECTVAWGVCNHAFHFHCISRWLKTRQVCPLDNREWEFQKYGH
Target sequence (Q13616 whole entry, looked up): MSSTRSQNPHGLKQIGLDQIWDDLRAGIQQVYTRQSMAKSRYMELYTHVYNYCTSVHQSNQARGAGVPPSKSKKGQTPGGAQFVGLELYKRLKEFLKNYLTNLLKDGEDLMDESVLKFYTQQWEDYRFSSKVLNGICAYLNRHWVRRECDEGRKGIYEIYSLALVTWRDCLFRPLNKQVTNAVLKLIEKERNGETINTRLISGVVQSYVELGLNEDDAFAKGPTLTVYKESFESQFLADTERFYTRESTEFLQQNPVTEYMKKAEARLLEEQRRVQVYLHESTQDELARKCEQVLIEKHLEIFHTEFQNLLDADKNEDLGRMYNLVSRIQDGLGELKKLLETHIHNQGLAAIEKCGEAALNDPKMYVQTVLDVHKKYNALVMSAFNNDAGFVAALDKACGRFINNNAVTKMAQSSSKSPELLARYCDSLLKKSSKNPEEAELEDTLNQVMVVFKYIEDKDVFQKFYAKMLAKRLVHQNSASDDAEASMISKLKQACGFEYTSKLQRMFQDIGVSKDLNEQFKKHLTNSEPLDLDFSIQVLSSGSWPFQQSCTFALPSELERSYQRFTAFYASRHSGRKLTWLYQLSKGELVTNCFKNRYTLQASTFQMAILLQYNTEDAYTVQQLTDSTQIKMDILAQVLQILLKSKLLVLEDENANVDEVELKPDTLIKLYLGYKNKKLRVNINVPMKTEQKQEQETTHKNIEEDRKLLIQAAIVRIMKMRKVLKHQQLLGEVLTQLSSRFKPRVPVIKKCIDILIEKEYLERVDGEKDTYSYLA
The depositor's hits bear a star.

`O=C(Oc1ccc(N2C(=O)CCC2=O)cc1)c1ccccc1` gave RBX1-CUL1 inh 2.
For O=C1NC(=S)N(c2ccccc2)C(=O)/C1=C\c1ccc(-c2ccc(F)cc2)o1 the results were RBX1-CUL1 inh 2.
Screening O=C1NN(c2cc(Cl)cc(Cl)c2)C(=O)/C1=C\c1ccc(F)cc1 returned RBX1-CUL1 inh 85*.
Screening Cc1occc1C(=O)N1CCC(N2CCCC(C(=O)NC3CC3)C2)CC1 (stereo not given) returned RBX1-CUL1 inh 25*.
Screening CCCN1CC=C2C(C#N)C(=N)C(C#N)(C#N)C(c3cccc(Br)c3)C2C1 (stereo not given) returned RBX1-CUL1 inh -1.
`Cc1cc(C)c2c(=O)cc(C(=O)N=C3C(=O)N(c4ccccc4)N(C)C3C)oc2c1` (stereo not given) gave RBX1-CUL1 inh -1.
Screening CS(=O)(=O)C#Cc1ccccc1 returned RBX1-CUL1 inh 52*.
Screening Cc1ccc(/C=C2/C(=O)NN(c3cccc(C(F)(F)F)c3)C2=O)o1 returned RBX1-CUL1 inh 9.
`CCc1ccc(N2NC(=O)/C(=C/c3cccc(OC(C)=O)c3)C2=O)cc1` gave RBX1-CUL1 inh 11.
Screening CCOc1cc(/C=C2/C(=O)NN(c3ccc(F)cc3)C2=O)ccc1OC(C)C returned RBX1-CUL1 inh 5.
`O=C1C(=O)c2c(C(=O)c3cccs3)coc2-c2ccccc21` gave RBX1-CUL1 inh -5.
Screening O=C1NC(=S)NC(=O)C1=Cc1cc2c(cc1Cl)OCO2 returned RBX1-CUL1 inh 3.
Screening O=[N+]([O-])c1ccc(O)c(C=Nc2cc(Cl)cc(Cl)c2)c1 returned RBX1-CUL1 inh -5.
Screening CCN1C(=O)C(C=Nc2ccccc2-c2ccccc2)C(=O)N(CC)C1=O returned RBX1-CUL1 inh 0.
`COc1ccc(C(=O)C2CCCN(C(=O)c3ccc4nc[nH]c4c3)C2)cc1F` (stereo not given) gave RBX1-CUL1 inh 0.
O=C(O)CNC(=O)c1ccc(Cl)cc1Cl was read as RBX1-CUL1 inh 6.
`CCOc1cc(/C=C2\C(=O)N(c3cccc(C(=O)O)c3)N=C2C(F)(F)F)ccc1OCC(=O)Nc1ccccc1OC` gave RBX1-CUL1 inh 15.
`Cc1c(C(=O)N(C)C2CCS(=O)(=O)C2)nnn1-c1ccccc1` (stereo not given) gave RBX1-CUL1 inh -1.
For CCn1c(SCC(=O)Nc2ccccc2C)nnc1-c1ccc(Cl)cc1 the results were RBX1-CUL1 inh -1.
`CC(C)CN1CCC(CNC(=O)c2cc(COc3cccc4cnccc34)on2)C1` (stereo not given) gave RBX1-CUL1 inh -1.
CC(=O)N1c2ccccc2C(=O)C1C (stereo not given) was read as RBX1-CUL1 inh -3.
Screening O=C(O)COc1ccc(Br)cc1/C=C1\SC(=O)N(Cc2ccc(F)cc2)C1=O returned RBX1-CUL1 inh 1.
`CCOc1ccc(/C=c2/sc3n(c2=O)C(c2cc(OC)ccc2OC)C2=C(N=3)c3ccccc3CC2)cc1` (stereo not given) gave RBX1-CUL1 inh 7.
Screening CN(C)c1ccc(/C=C/C2=NC(=O)NC(=O)C2)cc1 returned RBX1-CUL1 inh -16.
Screening O=c1/c(=C\c2cc(Cl)cc(Cl)c2O)sc2n1C(c1ccc(Cl)cc1Cl)C1=C(N=2)c2ccccc2CC1 (stereo not given) returned RBX1-CUL1 inh 35*.
For Cc1cc(/C=C2/C(=O)NC(=S)N(c3ccc(F)cc3)C2=O)c(C)n1-c1ccc(O)cc1 the results were RBX1-CUL1 inh 10.
`Oc1ccc(NCc2cccc(OCc3ccc(Cl)cc3Cl)c2)cc1` gave RBX1-CUL1 inh 39*.
Screening COC(=O)c1ccc([C@H]2Nc3ccc(S(=O)(=O)Nc4ccc(C)cc4)cc3[C@H]3C=CC[C@H]32)cc1 returned RBX1-CUL1 inh 11.
Screening CC(=O)c1cccc(NC(=O)c2ccc(Cl)c(S(=O)(=O)N3CCOCC3)c2)c1 returned RBX1-CUL1 inh 34*.
CC1=NN(c2ccccc2)C(=O)/C1=C/c1ccccc1OCc1ccccc1C was read as RBX1-CUL1 inh 3.
CC1=C(C#N)C(=O)N(CC(C)O)C(=O)/C1=C/c1ccc(-c2ccc(Br)cc2)o1 (stereo not given) was read as RBX1-CUL1 inh 47*.
`NC(=O)N=Nc1c(O)[nH]c2ccc(Br)cc12` gave RBX1-CUL1 inh 10.
For C=CCN1C(=O)/C(=C\c2ccc(N(C)C)cc2)N=C1SCC(=O)Nc1ccccc1 the results were RBX1-CUL1 inh 13.
`O=C1c2cccc3c2C(C(=O)C1Cc1ccccc1)C(=O)N(c1ccccc1)C3=O` (stereo not given) gave RBX1-CUL1 inh -4.
`O=C1Nc2ccc(Br)cc2C1=Cc1nc2ccccc2c(=O)n1Cc1ccccc1` gave RBX1-CUL1 inh -4.
Screening Cc1nc(Oc2ccccc2F)cc(-n2nc(C)c(C#N)c2N)n1 returned RBX1-CUL1 inh 4.
Screening Cn1c(-c2ccco2)nn(CN2CCOCC2)c1=S returned RBX1-CUL1 inh 5.
`COc1ccc(/C=C2\CCC/C(=C\c3ccc(OC)c(OC)c3)C2=O)cc1OC` gave RBX1-CUL1 inh -4.
N#C/C(=N\Nc1c(Cl)cc(Cl)cc1Cl)C(=O)c1ccc(Cl)cc1 was read as RBX1-CUL1 inh 82*.
`Cc1ccc(NC(=O)Cn2c(=O)n(Cc3ccco3)c(=O)c3ccccc32)cc1` gave RBX1-CUL1 inh 4.
